The values that follow come from PubChem BioAssay AID463173 (ICCB-Longwood Screening Facility, Harvard Medical School, 2010).

“And” between values parts separate entries of the source, which are not always exact repeats. Identical values can stand only once. In all, about 52,000 compounds went through this assay and about 4,300 (8.3%) were called active. This is one part of a sample in which actives are shown more often than they occur. Rule as the data show it: active = survival mostly below about 52% (no sharp cut-off); inactive = mostly above about 56%. Some compounds were tested as several samples or in several runs, with calls that do not always agree.

This assay relates to DeltatarO mutant. In words: growth inhibition of S. aureus wild type versus tarO mutant, primary screen, teichoic acid synthesis inhibitors, RN4220, OD600 (AID 463173). Particulars: OD600, 18 h, stronger effect = lower value, screened at 18.75 µg/mL (by protocol).
As for `CCOc1ccc(C2c3c(oc4ccc(C)cc4c3=O)C(=O)N2c2nc(C)c(C)s2)cc1OC` (stereo unspecified), the survival was 170% (inactive). `COc1ccc(Cl)cc1NC(=O)CSc1nc2c([nH]c3ccccc32)c(=O)n1-c1ccccc1`: the survival is 81% (inactive). Next, `COc1ccc(OC)c(CNC(=O)CCn2c(=O)c3cccn3c3ccc(F)cc32)c1`: 58% (inactive). Consider `CCCCN1C(=O)C(O)(CC(=O)c2ccc(C)cc2C)c2cc(Br)ccc21` (stereo unspecified), for which the survival is 11% (active). As for `COC(=O)c1nc2n(n1)C(c1cc(OC)ccc1OC)C(C(=O)Nc1ccc(C)cc1C)=C(C)N2` (stereo unspecified), the figure is 79% (inactive); as for `CCOc1ccccc1CNS(=O)(=O)c1ccc2[nH]c(=O)ccc2c1`, 81% (inactive).

Consider `CCCCc1nn2c(=O)cc(COC(=O)c3ccccc3NC(=O)C3CCCCC3)nc2s1`, for which the survival is 71% (inactive). For the compound `Cc1ccc(C)c(N2CCN(C(=O)Cn3cnc4onc(-c5ccc(F)cc5)c4c3=O)CC2)c1`, the survival is 83% (inactive). Next, `O=C(NCCS(=O)(=O)N1CCN(c2ccccc2F)CC1)c1cc(=O)c2ccccc2o1`: 71% (inactive); `CCc1cccc(CC)c1N(COC)C(=O)Cn1c(C)nc2ccccc21`: 59% (inactive); `Cc1cccc(Cn2c(SCc3ccc(C(=O)NCc4ccccc4)cc3)nc3cccnc32)c1`: 46% (active). In the case of `COc1ccc(CCNC(=O)C(=O)NCC(c2cccs2)S(=O)(=O)c2ccc(C)cc2)cc1` (stereo unspecified), the survival is 69% (inactive).

Take `CCC(=O)N1CCc2cc(CNS(=O)(=O)c3ccc(Br)s3)ccc21`: the survival is 47% (active).

Consider `COc1ccccc1C(=O)Nc1nc(-c2ccc(Br)cc2)ns1`, for which the survival was 86% (inactive). Next, `CC(C)(C)c1nnc(NS(=O)(=O)c2ccc(F)cc2)s1`: 82% (inactive); `COc1ccc(CNC(=O)c2ccc(-c3nc(CSc4ccccc4)c(C)o3)cc2)c(OC)c1`: 85% (inactive).

`COc1ccc2c(c1)CC(C(=O)Nc1ccc(Br)c(C)c1)CO2` (stereo unspecified): the survival is 70% (inactive). As for `COc1ccccc1-c1cc(C(=O)Nc2sc3c(c2C#N)CCCC3)no1`, the figure is 130% (inactive); as for `CCOc1ccc(NC(=O)c2ncn(-c3ccccc3)n2)cc1`, 83% (inactive); as for `C=CCNc1nc(C(C)C)nc2c1nnn2Cc1ccccc1`, 86% (inactive). As for `O=C(COc1ccccc1F)Nc1ccc(Cl)c(-c2nc3ccccc3[nH]2)c1`, the figure is 33% (active); as for `COc1ccc(-c2noc(CCC(=O)N(C)c3cc(Cl)ccc3OC)n2)cc1`, 26% (active). Next, `O=C(CNC(=O)c1ccc(Cl)cc1)OCc1cc(=O)n2ccsc2n1`: 72% (inactive); `CC(C)(C)c1ccc(NC(=O)CSc2nnc3scc(-c4ccccc4)n23)cc1`: 41% (active).

Turning to `CCCCSc1nnc2c(n1)OC(C)N(C(C)=O)c1ccccc1-2` (stereo unspecified), the survival is 154% (inactive). `COc1ccc(N=Nc2c(N)n[nH]c2N)cc1`: the survival is 1% (active).

For the compound `COCC(=O)Oc1c(Sc2ccc(C)cc2)c(C)nn1C(C)(C)C`, the survival was 78% (inactive). Next, `CCOC(=O)Cn1c(=O)n(CC2CCCO2)c2nc(-c3ccc(C)cc3)nc(C(N)=O)c21` (stereo unspecified): 67% (inactive); `Cc1cc(C)c2oc(-c3cccc(NC(=O)c4ccco4)c3)nc2c1`: 87% (inactive). As for `CCc1cccc(NC(=O)CSc2nnc(-c3cc4occc4n3C)n2-c2ccccc2C)c1`, the figure is 89% (inactive). As for `COc1ccc(Cl)cc1NC(=O)CN1c2ccccc2S(=O)(=O)c2ccccc21`, the figure is 75% (inactive); as for `CC(NC(=O)c1cc(-c2ccc(Cl)cc2)on1)c1ccccc1` (stereo unspecified), 142% (inactive). With `CCOc1ccccc1CNC(=O)c1[nH]c2ccccc2c1Sc1ccccc1`, the survival was 72% (inactive). Take `O=C(Nc1ccc(O)c(-c2nc3ccccc3o2)c1)c1sc2ccccc2c1Cl`: the survival is 105% (inactive). Next, `CCc1nc2ccccc2n1CCCCOc1cccc(C)c1`: -2% (active). Next, `CCN(CC)c1nc2c(S(=O)(=O)c3cccc(Cl)c3)nnn2c2ccsc12`: 62% (inactive); `Cc1cc(C)cc(NC(=O)C(=O)NCCc2sc(-c3cccc(F)c3)nc2C)c1`: 80% (inactive). Regarding `Cc1c(Cl)ccc2sc(NC(=O)c3ccc(S(=O)(=O)N4CCCc5ccccc54)cc3)nc12`, the survival is 55% (inactive). Take `Nn1c(SCCC(=O)O)nnc1-c1ccccc1`: the survival was 83% (inactive). As for `CCCCN(C)C(=O)CN1C(=O)CCn2nc(-c3cn(C)c4ccccc34)cc21`, the figure is 117% (inactive). Next, `Cc1cc(C)n(-c2nc3ccccc3nc2Nc2cc(Cl)ccc2C)n1`: 130% (inactive); `Cc1cc2c(cc1S(=O)(=O)NCc1ccccc1Cl)OCCN2C`: 106% (inactive). As for `Cc1ccc(-c2noc(CNC(=O)COc3cc(C)c(Br)c(C)c3)n2)cc1`, the figure is 80% (inactive); as for `CCN(C(=O)CSc1nc2ccccc2n1CC(=O)Nc1ccc(F)cc1F)c1ccccc1`, 77% (inactive).

Take `Cc1ccc(-c2cnc(NC(=O)CCC(=O)N3CCCCC3)n2C)cc1`: the survival is 91% (inactive). Next, `CCc1ccc(OC(C)C(=O)N2CCC(c3nc4ccccc4o3)CC2)cc1` (stereo unspecified): 85% (inactive); `Cc1ccn2c(Nc3ccccc3C)c(-c3ccc(N4CCOCC4)cc3)nc2c1`: 89% (inactive); `Cc1ccc(C)c(NC(=O)Cn2c(SCC(=O)NCc3ccccc3)nc3ccccc32)c1`: 101% (inactive). As for `COc1ccc(-n2c(SCC(=O)N3CCCc4ccccc43)nc3c([nH]c4ccccc43)c2=O)cc1`, the figure is 101% (inactive); as for `CCOC(=O)C(C)Sc1nc(-c2ccccc2)ccc1C#N` (stereo unspecified), 82% (inactive) and -1% (active); as for `COc1cccc(-n2c(=O)c3sc4ccccc4c3n(CC(=O)Nc3ccc(F)cc3F)c2=O)c1`, 64% (inactive). Next, `CCc1ccccc1NC(=O)c1cc(-c2ccc(Cl)s2)nc2ccccc12`: 71% (inactive); `COc1cc(/C=C(\C#N)c2nc3ccc(C)cc3[nH]2)ccc1OC(C)C`: 46% (active); `Cc1c(Cl)cccc1NC(=O)CCn1c(=O)c2cccn2c2ccccc21`: 49% (inactive). `CCCSc1ncc(Cl)c(C(=O)Nc2ccc(CC)cc2)n1`: the survival was 42% (active).

Take `Cc1cn(C(=O)c2ccccc2)c(=O)[nH]c1=O`: the survival is 57% (active). In the case of `CN1C(=O)CSC1=Nc1cccc(C(=O)O)c1`, the survival is 89% (inactive). As for `Cc1ccc(Sc2c(C)nn(C(C)(C)C)c2OC(=O)CC(C)C)cc1`, the figure is -9% (active); as for `Cc1ccc(Nc2ccc(N3CCN(C(=O)c4cccc([N+](=O)[O-])c4)CC3)nn2)cc1`, 85% (inactive). As for `CCc1nc(-c2cc(S(=O)(=O)N3CCN(c4ccccc4F)CC3)ccc2OC)no1`, the figure is 42% (active); as for `CCOc1ccc(C(=O)Nc2c(C(=O)c3ccc(OC)cc3)oc3ccccc23)cc1`, 79% (inactive); as for `CCOc1ccc(CNC(=O)CSc2nnc(C)c3c(C)n(-c4ccc(Cl)cc4)nc23)cc1`, 91% (inactive). On to `Cc1cccc(C)c1Nc1c(-c2ccc(Cl)s2)nc2ncccn12`, for which the survival is 103% (inactive). Next, `COc1cccc(CC(=O)Nc2ccc3nc(N4CCC(C)CC4)cc(C)c3c2)c1`: 49% (inactive); `Cc1cccc(-n2c(=O)c3c4c(sc3n3cnnc23)CCCC4)c1`: 72% (inactive); `Cc1cccc(NCN2C(=O)S/C(=C/c3ccc(N(C)C)cc3)C2=O)c1`: 73% (inactive). As for `COc1ccc(S(=O)(=O)c2cc3cc(C(C)(C)C)cc(O)c3oc2=O)cc1`, the figure is 26% (active); as for `CC1Oc2ccccc2N(CC(=O)NCc2ccccc2)C1=O` (stereo unspecified), 92% (inactive). On to `CCOc1ccc(OCC)c(NS(=O)(=O)c2c(C(=O)N3CCC(C)CC3)c(C)n(C)c2C)c1`, for which the survival is 8% (active). Next, `CCOc1ccc(N2CC(NC(=O)c3ccc(S(=O)(=O)N4CCCCC4)cc3)CC2=O)cc1` (stereo unspecified): 79% (inactive); `O=C(CSc1nc(-c2ccccc2)cc(=O)[nH]1)Nc1ccccc1`: 77% (inactive); `O=C(COc1ccccc1-c1nc(-c2ccccc2)no1)Nc1ccccc1[N+](=O)[O-]`: 31% (active). Next, `CCCSc1nc2sc3c(c2c(=O)n1Cc1ccccc1)CC(C)(CC)OC3` (stereo unspecified): 14% (active).

On to `Cc1ccc2oc(-c3cccc(NC(=O)c4cccc5c(Br)cccc45)c3)nc2c1`, for which the survival is 153% (inactive). As for `Cc1ccc(-n2c(=O)c3oc4ccccc4c3n(CC(=O)Nc3ccccc3)c2=O)cc1C`, the figure is 54% (inactive); as for `CCn1c(SCC(=O)c2ccc(C)cc2)nnc1C1CC1`, 66% (inactive); as for `CCc1ccc(OC(C)C(=O)N2CCC(c3nc4ccccc4s3)CC2)cc1` (stereo unspecified), 28% (active). Next, `Cc1nc2c(C(=O)NCc3ccccc3)cnn2c(C)c1Cc1ccc(F)cc1`: 83% (inactive). Next, `CCOC(=O)c1c(S(=O)(=O)NCC(=O)Nc2ccc(C)c(Cl)c2)c(C)n(C)c1C`: 61% (inactive); `CCOc1cccc(C(=O)Nc2nnc(S(=O)(=O)N(C)c3ccc(C)cc3)s2)c1`: 75% (inactive). As for `CCC(=O)N1CCc2cc(Br)cc(S(=O)(=O)CCC(=O)N3CCN(c4ccccc4F)CC3)c21`, the survival is 80% (inactive).

Turning to `CCOC(=O)CSc1nnc(-c2ccc(OC)cc2)o1`, the survival was 66% (inactive). In the case of `COc1cc(Cl)c(C)cc1Nc1c2c(nc3ccccc13)CCC2`, the survival is 70% (inactive). Next, `O=C(c1ccccc1F)N1CCC(c2nc3c(nnn3Cc3cccc(F)c3)c(=O)[nH]2)CC1`: 47% (inactive); `CCCCn1c(NCc2ccc(N(C)C)cc2)nc2ccccc21`: 52% (inactive); `CCC(C)Nc1nc2c(c(=O)[nH]c(=O)n2C)n1Cc1ccc(F)cc1` (stereo unspecified): 73% (inactive).

In the case of `COc1ccccc1NC(=O)C1=C(C)Nc2nc(CCCO)nn2C1c1cccc(O)c1` (stereo unspecified), the survival was 144% (inactive). As for `COc1ccc(CCn2c3c(c(=O)[nH]c2=O)C(NC(=O)c2ccccc2)(C(F)(F)F)C(=O)N3)cc1OC` (stereo unspecified), the figure is 58% (inactive); as for `Cc1ccc(CCNS(=O)(=O)c2c(C)nc3sc(C)c(C)n3c2=O)cc1`, 82% (inactive); as for `CN(C)c1ccc(CNc2nc(-c3ccco3)nn2C(=O)c2cccc([N+](=O)[O-])c2)cc1`, 66% (inactive).

In the case of `Cc1ccc(Cn2c(CNS(=O)(=O)c3ccc(F)c(Cl)c3)nc3cccnc32)cc1`, the survival is 126% (inactive). As for `CCOc1cc(CNc2ccc(O)cc2)ccc1OCc1ccc(Cl)cc1`, the figure is 53% (inactive). Next, `CCC(C)NC(=O)Cn1ccc2cc(S(=O)(=O)N3CCCCCC3)ccc21` (stereo unspecified): 118% (inactive). Regarding `CCOc1ccc(NC(=O)c2sc3nc4c(c(-c5ccccc5)c3c2N)C(=O)CC(C)(C)C4)cc1`, the survival is 49% (inactive). As for `COc1cccc(NC(=O)CSc2nnc3scc(-c4ccc(Cl)cc4)n23)c1`, the survival was 52% (inactive). Take `COc1ccccc1NC(=O)c1sc2nc(-c3cc4ccccc4oc3=O)[nH]c(=O)c2c1C`: the survival was 106% (inactive).
